Some test systems named below: NCI-H23 lung; NCI-H226 lung; NCI-H322M lung; HOP-62 NSCLC; NCI-H460 lung; HOP-92 NSCLC; NCI-H522 lung; A549/ATCC NSCLC; 786-0 renal; COLO 205 colon; DU-145 prostate; K-562 leukemia; MALME-3M melanoma; MDA-MB-231 breast; RXF 393 renal; SF-268 CNS; SF-295 CNS; SF-539 CNS; UACC-257 melanoma; M14 melanoma.
Experiment in all cases: NCI-60 one-dose screen, 48 h (100 = growth as untreated, 0 = no growth, -100 = all killed)
Conditions in all cases: 10 µM unless noted

These results are taken from PubChem BioAssay (NCI).

About 83,000 compounds went through this panel and 20% of them were active in at least one assay; those are over-represented in the sample as a whole.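 48-hour exposure, single concentration, 96-well plates; percent growth endpoint where 0 means no net growth. Active: below 10.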 Values without a mark were called inactive. Calls of active or inactive are those of the source.

For `CCOC(=O)c1c2c(n(-c3ccc(C#N)cc3)c1-c1ccccc1)C=CCC2`, the growth with NCI-H23 lung was 89.3%; with NCI-H226 lung, 96.5%; in the assay with NCI-H322M lung, 91.6%; with HOP-62 NSCLC, 83.3%; in the assay with NCI-H460 lung, 98.9%; in the assay with HOP-92 NSCLC, 98.4%. Also, the growth was 72.1% with NCI-H522 lung; 91.1% in the assay with A549/ATCC NSCLC; 101% in the assay with 786-0 renal; 87.2% in the assay on COLO 205 colon; 102% in the assay with DU-145 prostate; 70.7% in the assay on K-562 leukemia. In addition, the growth was 103% in the assay on MALME-3M melanoma; 91.6% in the assay with MDA-MB-231 breast; 109% in the assay with RXF 393 renal; 96.8% in the assay with SF-268 CNS; 86.2% in the assay on SF-295 CNS; 114% with SF-539 CNS. Further, the growth in the assay with UACC-257 melanoma was 102%; with M14 melanoma it was 93.5%.
On to `CN1C(=C2C(=O)OC(C)(C)OC2=O)CCC1C(=O)NCc1ccc(Cl)cc1Cl` (stereo not given), for which the growth in the assay on NCI-H23 lung is 97.9%; with NCI-H226 lung, 79.1%; with NCI-H322M lung, 107%; with HOP-62 NSCLC it was 85.4%; with NCI-H460 lung, 100%; with HOP-92 NSCLC, 85.3%. The growth is 54.2% in the assay on NCI-H522 lung; 79.5% in the assay on A549/ATCC NSCLC; 103% in the assay with 786-0 renal; 103% in the assay on COLO 205 colon; 107% in the assay with DU-145 prostate; 97.5% in the assay with K-562 leukemia. The growth in the assay on MALME-3M melanoma was 102%; with MDA-MB-231 breast it was 99.5%; in the assay with RXF 393 renal it was 108%; in the assay on SF-268 CNS, 101%; with SF-295 CNS it was 96.4%; in the assay with SF-539 CNS, 96%. The growth with UACC-257 melanoma was 87%; in the assay with M14 melanoma it was 98.2%.
`Cc1ccc(C(=O)NCCNc2nccc(-c3c(-c4cccc(F)c4)nc4sccn34)n2)cc1`: the growth was 70.5% with NCI-H23 lung; 36.4% in the assay on NCI-H226 lung; 64.8% with NCI-H322M lung; 86.1% in the assay with HOP-62 NSCLC; 34.8% in the assay with NCI-H460 lung; 74.8% in the assay with HOP-92 NSCLC. In addition, the growth was 72.2% with NCI-H522 lung; 31.2% in the assay on A549/ATCC NSCLC; 60.8% in the assay with 786-0 renal; 27.6% in the assay on COLO 205 colon; 62.9% with DU-145 prostate; 48.7% in the assay with K-562 leukemia. In addition, the growth in the assay with MALME-3M melanoma is 47.3%; in the assay with MDA-MB-231 breast, 72.5%; in the assay with RXF 393 renal, 39.9%; with SF-268 CNS, 60%; in the assay with SF-295 CNS, 62.5%; in the assay with SF-539 CNS, 90.1%. The growth is 75.1% with UACC-257 melanoma and 44% in the assay on M14 melanoma.
Take `COc1ccc(-c2nn(C(=O)c3cc(OC)c(OC)c(OC)c3)c3cc(N)ccc23)cc1`: the growth is 34.1% in the assay with NCI-H23 lung; 28.9% in the assay with NCI-H226 lung; 53.4% with NCI-H322M lung; 30.1% in the assay with HOP-62 NSCLC; 9.14% (active) with NCI-H460 lung; 50.1% with HOP-92 NSCLC. The growth with NCI-H522 lung was -12.6% (active); with A549/ATCC NSCLC, 18.1%; in the assay with 786-0 renal it was 6.94% (active); in the assay on COLO 205 colon, -60.3% (active); in the assay on DU-145 prostate, 10.1%; with K-562 leukemia, 8.96% (active). In addition, the growth in the assay with MALME-3M melanoma is 68.2%; with MDA-MB-231 breast it was 29.9%; with RXF 393 renal it was 14.6%; in the assay on SF-268 CNS it was 27.4%; in the assay on SF-295 CNS, 7.45% (active); in the assay on SF-539 CNS, -24% (active). Further, the growth is 86.4% in the assay on UACC-257 melanoma and 24.4% in the assay on M14 melanoma.
On to `C=CCNc1ccc2c3c(cccc13)C(=O)N(N1C(=O)c3cccc4cccc(c34)C1=O)C2=O`, for which the growth was 91.9% with NCI-H23 lung; 93.9% in the assay with NCI-H226 lung; 102% in the assay with NCI-H322M lung; 96.3% in the assay with HOP-62 NSCLC; 102% in the assay on NCI-H460 lung; 98.7% in the assay with HOP-92 NSCLC. The growth is 93.9% in the assay on NCI-H522 lung; 98.2% in the assay on A549/ATCC NSCLC; 104% with 786-0 renal; 117% in the assay on COLO 205 colon; 109% in the assay on DU-145 prostate; 103% in the assay on K-562 leukemia. Also, the growth with MALME-3M melanoma is 110%; with MDA-MB-231 breast, 108%; in the assay with RXF 393 renal, 104%; with SF-268 CNS, 98.1%; in the assay on SF-295 CNS, 102%; with SF-539 CNS, 99.8%. The growth was 98.5% with UACC-257 melanoma and 102% with M14 melanoma.
Take `O=C(Nn1c(NCC(=O)N2c3ccccc3Sc3ccccc32)nnc1-c1ccc(O)cc1)c1ccccc1`: the growth was 94.4% with NCI-H23 lung; 104% in the assay on NCI-H226 lung; 104% in the assay with NCI-H322M lung; 99.5% in the assay on HOP-62 NSCLC; 105% with NCI-H460 lung; 91.2% in the assay on HOP-92 NSCLC. The growth in the assay with NCI-H522 lung was 93.1%; in the assay on A549/ATCC NSCLC, 106%; in the assay on 786-0 renal, 92.4%; in the assay on COLO 205 colon, 112%; in the assay on DU-145 prostate, 113%; in the assay with K-562 leukemia, 118%. Moreover, the growth in the assay with MALME-3M melanoma was 95.5%; in the assay on MDA-MB-231 breast, 95.3%; in the assay with RXF 393 renal, 122%; in the assay with SF-268 CNS it was 105%; with SF-295 CNS it was 105%; with SF-539 CNS, 105%. The results for the growth with UACC-257 melanoma and with M14 melanoma were 104% and 92.8%, respectively.
For the molecule `C[C@]12CC[C@@H]3c4cc(OC(F)F)c(OS(N)(=O)=O)cc4CC[C@H]3[C@@H]1CC[C@@H]2OS(N)(=O)=O`, the growth in the assay on NCI-H23 lung is 36.2%; with NCI-H226 lung it was 93.2%; with NCI-H322M lung it was 65.7%; in the assay with HOP-62 NSCLC it was 44.4%; in the assay with NCI-H460 lung, 15.1%; in the assay on HOP-92 NSCLC, 57.3%. Besides, the growth in the assay on NCI-H522 lung is 45.7%; in the assay with A549/ATCC NSCLC, 43.5%; in the assay on 786-0 renal, 67.5%; with COLO 205 colon, 116%; with DU-145 prostate it was 42.1%; in the assay with K-562 leukemia it was 16.8%. The growth in the assay with MALME-3M melanoma was 41%; in the assay on MDA-MB-231 breast it was 54%; with RXF 393 renal it was 42.1%; in the assay with SF-268 CNS, 49.7%; in the assay with SF-295 CNS it was 27.3%; with SF-539 CNS it was 26%. Moreover, the growth with UACC-257 melanoma is 62.2%; in the assay with M14 melanoma, 31.1%.
